The sample as a whole holds a higher share of hits than the screen did.
AMA1-RON2 inh – inhibitors of Plasmodium falciparum AMA1-RON2 interaction. Potency, µM (highest dose often 58.2 µM), for inactives: at the top dose activity change, negative = inhibition, usual class: inhibitors. AlphaScreen AMA1-biotinylated RON2 peptide binding. AID 720542. hit rate 0.2% among 360,000; active = well fitted inhibition curve with a large enough effect; inconclusive = small, poorly fitted or top-dose-only effect; inactive = no such curve, though single readings can be large or run the other way;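 note: potency is the fitted concentration of half-maximal effect; 0% = vehicle wells and -100% = peptide control; nearly all actives have a fitted effect of over 45% in size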
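AMA1 (3D7) with his tag at 25 nM final met compounds first, then biotinylated RON2 peptide at 25 nM; detection used donor plus acceptor beads, 10 µg/mL apiece, read by AlphaScreen after 30 min at room temperature.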
Marburg entry inh – Marburg virus entry inhibition | Marburg virus pseudotyped entry inhibition, cell reporter | Potency, µM (titrated, usually from 37.8 µM), inactives show top-dose activity change, negative = inhibition, most hits filed as inhibitors | hit rate 1.8% among 300,000; calls by dose curve; tested in HEK293 cells; note: potency is the fitted concentration of half-maximal effect; % is set by controls: 0 for no effect and ±100 for the full control effect
Shiga inhibitor – Shiga toxin inhibition; Vero cells, Shiga toxin protein synthesis inhibition reporter; inhibition, % at 38.7 µM; hit rate 9.2% among 290,000; AID 2315; in the data active = inhibition mostly above about 28%, no sharp cut-off; inactive = mostly below about 43%; note: 0% is about no effect
Cycloheximide cs – counter-screen hit for Shiga toxin inhibitors, cycloheximide | cell reporter, cycloheximide protein synthesis inhibition counterscreen | hit rate 12% among 300,000 | AID 2314 | max response, %; in the data active = max response mostly above about 13%, no sharp cut-off; inactive = mostly below about 14%; note: read at 38.3 µM for the half of the compounds with a filed dose; 0% is about no effect
LASV entry inh – blocks Lassa virus binding to or entry into cells; Lassa virus pseudotype entry inhibition, cell reporter; Potency, µM (highest dose often 37.9 µM), for inactives: top-dose activity change, negative = inhibition, actives largely listed as inhibitors; hit rate 1.2% among 300,000; calls by dose curve; tested in HEK293 cells; note: potency is the fitted concentration of half-maximal effect; % is set by controls: 0 for no effect and ±100 for the full control effect; nearly all actives have a fitted effect of over 50% in size
Numbers without * were called inactive; ? = inconclusive; / = no result shown; [ ] = another dose, or the depositor's remark.

SMILES	AMA1-RON2 inh	Marburg entry inh	Shiga inhibitor	Cycloheximide cs	LASV entry inh
Cc1csc(=NC(=O)c2ccccc2)n1C	7%	17%	83*	50*	-18%
CCc1ccc(CNc2ccc3c(c2)ncn3C(C)(C)C)cc1	-24%	10µM*	94*	40*	1.8µM*
CCCCN(C)C(=O)C1CCCN(c2ncnc3onc(C)c23)C1 (stereo not given)	/	/	/	/	0%[46.1 µM]
CCN(CC)CCn1c(NCc2ccc(C)o2)nc2ccccc21	-2%	?	-12	-2	19%
COCCNC(=O)C1(C)CCN(C(=O)c2sc(-c3ccccc3)nc2C)C1 (stereo not given)	7%	/	/	/	/
Cc1cccc(S(=O)(=O)c2cn(Cc3ccccc3)c3cc(N4CCC(C)CC4)c(F)cc3c2=O)c1	/	/	-6	-1	-1%[46.1 µM]
CC1=NN(C(N)=S)C(=O)C1N=Nc1ccccc1O (stereo not given)	104%	/	16	15*	/
Cc1ccc(S(=O)(=O)C(c2ccccc2)c2c(C)noc2C)cc1 (stereo not given)	-2%[11.6 µM]	0.63µM*	2	-3	0%
O=[N+]([O-])c1cccc(-c2cc3ccccc3[nH]2)c1	-11%	/	23	27*	/
COc1ccc(N2CCN(Cc3cc4c(cc3Br)OCCO4)CC2)cc1	13µM*	-13%[46.1 µM]	25	-4	-20%
COc1ccc(N2C(=O)CC(SCCc3nc4ccccc4[nH]3)C2=O)cc1 (stereo not given)	0%	0%	-19	-3	-27%[14.3 µM]
COc1ccc(Cn2c(-c3ccc(OC)c(O)c3)nc3ccccc32)cc1O	-8%	?	75*	27*	?
Cc1noc(C)c1S(=O)(=O)N(C)C[C@H]1Oc2ccc(NS(=O)(=O)c3ccccc3)cc2C(=O)N([C@H](C)CO)C[C@@H]1C	2%	/	/	/	/
Cc1nnc(Oc2ccc([N+](=O)[O-])cc2)c2ccccc12	-1%	/	30	11	/
O=C(N/N=C\C=C\c1ccc2c(c1)OCO2)c1cccnc1	104%	10%	78*	18*	4%
COc1cccc(N2CC(NC(=O)/C=C\c3ccc4c(c3)OCO4)CC2=O)c1 (stereo not given)	/	/	/	/	-4%[46.1 µM]
Cc1sc(NC(=O)/C=C/c2ccco2)c(C(=O)O)c1C	19%	?	56	25*	?
C/C(=N\NC(=O)c1c(Br)cnn1C)c1ccc(NC(=O)c2ccc(F)cc2)cc1	10%	?	86*	43*	-16%
COc1ccccc1Nc1ccc2c(O)cc(S(=O)(=O)O)cc2c1	20µM*	?	/	/	-4%[46.1 µM]
CCc1ccc(N(CC(=O)N2CCOCC2)S(C)(=O)=O)cc1	-9%	19%	/	2	-3%
O=C1CSC(=Nc2cccc([N+](=O)[O-])c2)N1	-2%	/	-21	-2	/
Cc1ccc(OCCCC(=O)Nc2nccs2)cc1	-14%	-4%	42*	23*	5%
CCCC(=O)Nc1sc2c(c1C#N)CCCC2	-8%	3%[46.1 µM]	74*	33*	1%
COc1cccc(-c2noc(-c3ccc(Br)o3)n2)c1	29%	?	109*	32*	/
CCOc1ccc(/C=C/C(=O)c2ccc(-c3ccccc3)cc2)cc1	-3%[2.32 µM]	?	13	2	13%
SMILES	AMA1-RON2 inh	Marburg entry inh	Shiga inhibitor	Cycloheximide cs	LASV entry inh
O=C(Nc1nc(-c2ccco2)cs1)c1ccccc1	2%	1%[46.1 µM]	36	32*	?
Cn1ccnc1-c1nc2ccccc2[nH]c1=O	-5%	4%	-3	-2	1%
C=CCNc1nc(Nc2ccc([N+](=O)[O-])cc2)nc(N2CCCC2)n1	-4%	?	-11	26*	-28%
Cc1cc(C)c(N=Cc2c(O)c3ccccc3oc2=O)c(C)c1	7%	0%	/	15*	24%
CC(C)(C)OC(=O)NNC(=O)c1ccc(Cl)cc1	11%	-3%	26	13*	1%
Cn1/c(=N/NC(=O)c2ccccc2Br)sc2ccccc21	-11%	?	87*	36*	?
Clc1ccc(-c2ccc(CNCC3CCCO3)o2)cc1 (stereo not given)	-16%	?	96*	35*	?
COc1ccc2c(Cl)c(C(=O)NN)sc2c1	51%	-25%	27	25	?
COC(C(=O)Nc1ccnn1C1CCN(C(=O)c2ccc(C=O)cc2)CC1)c1ccccc1 (stereo not given)	0%	-10%[46.1 µM]	-2	16	?
Oc1ccc(/C=N/N2CCOCC2)c(O)c1O	?	1%[46.1 µM]	-5	13	0%
O=C(N/N=C/c1cccs1)C(=O)Nc1cccc(Cl)c1	1%	/	55*	20*	/
Cc1nn(-c2ccccc2)c(C)c1/C=N/NC(=O)c1cc(-c2ccc(Cl)s2)[nH]n1	46%	9.2µM*	3	-4	10µM*
c1ccc(CN2OCC3Cn4c(nc5ccccc54)C32)cc1 (stereo not given)	20%	/	-4	-3	/
CSc1nnc(-c2ccccc2)c(-c2ccccc2)n1	-5%	/	-5	1	/
O=C(CC(=O)c1ccccc1)Nc1ccccc1C(F)(F)F	-13%	?	30	32*	-26%[46.1 µM]
CC1(C)Cc2nc3sc(C(=O)O)c(N)c3cc2CS1	/	/	54	8	/
CCc1ccc(NC(=O)c2ccc3c(c2)C(=O)N(CCOC)C3Nc2ccc(CC)cc2)cc1 (stereo not given)	7%	-1%	67*	23*	26%
Cc1ccc(S(=O)(=O)NCC2CCC(C(=O)N3CCC4(CC3)OCCO4)CC2)cc1 (stereo not given)	4%	1%	14	-1	-12%
CS(=O)(=O)Nc1ccc(OCc2ccccc2)cc1	3%	18%	55	19*	-1%
CN(C)c1ccc(C(CNC(=O)c2ccccc2Cl)N2CCCC2)cc1 (stereo not given)	/	/	/	/	3%[46.1 µM]
Cn1c(=O)[nH]c(=O)c2c1nc(Br)n2CCCSc1nc2ccccc2o1	4%	8.2µM*	-2	9	-18%
CCCCC1(Cc2ccc(OC)c([N+](=O)[O-])c2)C(=O)N(c2ccccc2)N(c2ccccc2)C1=O	-16%	14µM*	-10	-1	?
Cc1cccc(NC(=O)Nc2ccccc2)n1	-3%	?	43*	23*	4%[46.1 µM]
O=C(NCCS(=O)(=O)N1CCN(c2ccccc2F)CC1)c1ccc2c(c1)OCO2	-4%	13%	/	/	4%
Cc1ccc(N=C2NC(=O)/C(=C/c3cn(C)c4ccccc34)S2)cc1C	-19%	?	-4	-2	0.1µM*
SMILES	AMA1-RON2 inh	Marburg entry inh	Shiga inhibitor	Cycloheximide cs	LASV entry inh
O=C1NC(Cc2ccccc2)c2nc3cc(Cl)ccc3c(=O)n2-c2ncccc21 (stereo not given)	9%	/	/	/	/
CC(C)Cn1c(=O)c(C(=O)N/N=C/c2cccc(F)c2)c(O)c2ccccc21	29%[2.32 µM]	?	-10	-1	13%
Cc1cccc(NC(=O)Nc2ccc(Cl)c(Cl)c2)n1	-5%	?	72*	27*	10%
CCOc1cc(NC(=O)c2ccccc2C)c(OCC)cc1NC(=O)C1=Cc2ccccc2OC1	7%	-1%	-7	6	?
COc1ccc(-c2ccc(SCC(=O)NCc3ccco3)nn2)cc1	-25%	-14%	57*	17*	?
CC(=O)N1CCN(CC(=O)NC(=O)Nc2ccc3c(c2)OCCO3)CC1	0%	-1%	/	/	-18%
Cc1cccc(NCCC(=O)c2ccc(Br)cc2)c1	-4%	12%	42	24*	5%
N#CCOC(=O)/C=C/c1ccc2c(c1)OCO2	4%	?	67	22*	-24%
